Data reported in PubChem BioAssay (NCATS).
Several values for one entry are separate records, joined by “and”; a condition that tells them apart may be missing. Equal entries are not always repeated. Records with an inconclusive call do not appear. Activity calls are given as the source filed them. Calls come from the whole dose curve; as a rule, active = well fitted inhibition curve with a large enough effect; inconclusive = small, poorly fitted or top-dose-only effect; inactive = flat fitted curve, though single readings scatter.

Columns and labels:
[1] = test system: CRL-7250; experiment: Cytotoxic Profiling of Annotated Libraries Using Quantitative High-Throughput Screening (AID 1296008); conditions: Five cell lines viability, CellTiter-Glo ATP luminescence, 48-72 h; max response: stronger effect = lower value; note: potency is the fitted concentration of half-maximal effect; for max response: % is set by controls: 0 for no effect and ±100 for the full control effect
In short: (§1)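 Compounds were pin-transferred onto cells and incubated 48 or 72 hr at 37 degree Celsius, 95% humidity. CellTiter-Glo was added, plates sat 10 min at room temperature, then ATP-coupled luminescence was imaged as the viability read-out.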

[2] = test system: HaCat; experiment: as above; conditions: Five cell lines viability, CellTiter-Glo ATP luminescence, 48-72 h; max response: stronger effect = lower value
In short: as §1

[3] = test system: KB-3-1; experiment: as above; conditions: Five cell lines viability, CellTiter-Glo ATP luminescence, 48-72 h; max response: stronger effect = lower value
In short: as §1

[4] = test system: NIH3T3; experiment: as above; conditions: Five cell lines viability, CellTiter-Glo ATP luminescence, 48-72 h; max response: stronger effect = lower value
In short: as §1

[5] = test system: HACAT; experiment: qHTS assay to identify novel small-molecules to repurpose for Merkel cell carcinoma treatment (AID 1296009); conditions: MCC and control cell lines, CellTiter-Glo viability, 72 h; at 44.8 µM (top of the series) unless noted
In short: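 qHTS format: cells treated with library compounds in DMSO across 8 (NPC) or 11 (MIPE) concentrations. Readout after 72 hr at 37 degree celsius was CellTiter-Glo luminescence.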

[6] = test system: HEK293; experiment: Cytotoxic Profiling of Annotated Libraries Using Quantitative High-Throughput Screening (AID 1296008); conditions: Five cell lines viability, CellTiter-Glo ATP luminescence, 48-72 h; max response: stronger effect = lower value; note: potency is the fitted concentration of half-maximal effect; for max response: % is set by controls: 0 for no effect and ±100 for the full control effect
In short: as §1
Note: nearly all actives have a fitted effect of over 60% in size.

CO[C@@H]1[C@@H](O)[C@H](O)[C@@H](n2c3c(Cl)cccc3c3c4c(c5c6cccc(Cl)c6[nH]c5c32)C(=O)NC4=O)O[C@@H]1CO
active: Potency [1] 3.72 µM | Potency [2] 3.32 µM | Potency [3] 2.96 µM | Potency [4] 1.66 µM

c1ccc2c(Oc3nc(Nc4ccc(N5CCOCC5)cc4)c4ncn(C5CCCCC5)c4n3)cccc2c1
inactive: max response [1] -3.84% and 0.807% | outcome [2] | max response [3] 8.53% | max response [4] 1.5% and -0.0324% | outcome [5]

CCn1c(=O)c2c(nc(C=Cc3ccc(OC)c(OC)c3)n2C)n(CC)c1=O
inactive: max response [1] -2.94% | max response [2] -8.26% | max response [3] 9.4% | outcome [4]

O=C1NC(O)CCN1[C@@H]1O[C@H](CO)[C@H](O)[C@H]1O (some centres not stated)
inactive: max response [1] -71.1% | outcome [2] | max response [3] -2.55% | max response [4] 1.52% | outcome [5]

COC(=O)[C@H](CCCN=C(N)N)NS(=O)(=O)c1ccc(C)cc1
inactive: outcome [1] | max response [2] 0.0008% | max response [3] -0.67% | max response [4] 2.63%

COc1cc(OC)c(NC(=O)Nc2cc(C)on2)cc1Cl
inactive: max response [1] -0.274% | outcome [2] | max response [3] 3.5% | max response [4] 2.83% | outcome [5]

C=C1C(=CC=C2CCC[C@]3(C)[C@@H]([C@H](C)CCCC(C)(C)O)CC[C@@H]23)C[C@@H](O)C[C@@H]1O
inactive: max response [1] -5.17% | outcome [2] | max response [3] -11.2% | outcome [5]
active: Potency [4] 0.0033 µM

CC1(C)O[C@@H]2C[C@H]3[C@@H]4CCC5=CC(=O)C=C[C@]5(C)[C@@H]4[C@@H](O)C[C@]3(C)[C@]2(C(=O)CO)O1
inactive: max response [1] -21.1% | outcome [2] | outcome [3] | max response [4] -5.4% | outcome [5]

C[C@@]12C[C@@]3(O)O[C@@H](O1)[C@]1(COC(=O)c4ccccc4)[C@@H]3C[C@@]12O[C@@H]1O[C@H](CO)[C@@H](O)[C@H](O)[C@@H]1O
inactive: max response [1] 4.21% | outcome [2] | outcome [3] | outcome [4] | outcome [5]

CCCCCCCN(CC)CCCC(O)c1ccc(NS(C)(=O)=O)cc1 (configuration not stated)
inactive: max response [1] 0.839% | outcome [2] | max response [3] -6.17% | max response [4] -1.95% | outcome [5]

Cn1cc(C[C@@H](N)C(=O)O)c2ccccc21
inactive: outcome [2] | max response [3] 4.82% | max response [4] -2.88% | outcome [5] inactive [at 17.4 µM]
active: Potency [1] 5.75 µM

OCc1ccccc1O[C@@H]1O[C@H](CO)[C@H](O)[C@H](O)[C@H]1O
inactive: max response [1] -20.8% | max response [2] -10.2% | outcome [3] | outcome [4]

C[C@](Cc1c[nH]c2ccccc12)(NC(=O)OC1C2CC3CC(C2)CC1C3)C(=O)NC[C@H](NC(=O)CCC(=O)O)c1ccccc1 (some centres not stated)
inactive: outcome [1] | outcome [2] | max response [3] -2.86% | max response [4] -5.4% | outcome [5]

OCCN1C[C@H](O)[C@@H](O)[C@H](O)[C@@H]1CO
inactive: max response [1] -0.792% | outcome [2] | outcome [3] | max response [4] -2.06% | outcome [5]

CN(N=O)C(=O)N[C@H]1C(O)OC(CO)[C@@H](O)[C@H]1O (some centres not stated)
inactive: max response [1] -3.47% | outcome [2] | max response [3] 2.81% | max response [4] -17.4% | outcome [5]

CC(C)c1cnn2c(NCc3ccccc3)cc(NCCCCCCN)nc12
inactive: outcome [1] | outcome [2] | max response [3] 3.97% | max response [4] 0.624% | outcome [5]

C=C1CCC2[C@](C)(CO)C(O)CC[C@]2(C)C1CC=C1C(=O)OCC1O (some centres not stated)
inactive: max response [1] -1.23% | max response [2] -3.92% | max response [3] 8.99% | max response [4] 3.77%

C=C(C)[C@@H]1CC[C@]2(C)CC[C@]3(C)[C@H](CC[C@@H]4[C@@]5(C)CC[C@H](O)C(C)(C)[C@H]5CC[C@]43C)[C@@H]12
inactive: max response [1] -9.28% | outcome [2] | max response [3] 8.9% | outcome [4] | outcome [5]

Cc1ccc(O)c(C(CCN(C(C)C)C(C)C)c2ccccc2)c1 (configuration not stated)
inactive: outcome [1] | outcome [2] | outcome [3] | outcome [4] | outcome [5]

C[C@H]1O[C@H](O[C@H]2[C@H](O)[C@@H](O)[C@@H](O[C@H]3[C@H](O)[C@@H](O)C(O)O[C@H]3CO)O[C@H]2CO)[C@H](O)[C@@H](O)[C@H]1N[C@H]1C=C(CO)[C@@H](O)[C@H](O)[C@@H]1O (some centres not stated)
inactive: max response [1] 1.59% | max response [2] -16.9% | max response [3] 4.29% | max response [4] -1.18%

CC(N[C@H]1CCCC[C@H]1NC(=O)c1ccc(Cl)cc1)c1cccc2ccccc12 (some centres not stated)
inactive: max response [1] 2.81% | outcome [2] | max response [3] 1.61% | max response [4] -12.9% | outcome [5]

C[C@H](NC(=O)[C@@H](O)c1cc(F)cc(F)c1)C(=O)N[C@@H]1C(=O)N(C)c2ccccc2-c2ccccc21
inactive: max response [1] -10.4% | max response [2] -6.76% | max response [3] -9.73% | max response [4] -4.85%

CCN(CC)Cc1ccc2cc(COC(=O)Nc3ccc(C(=O)NO)cc3)ccc2c1
active: Potency [1] 7.43 µM | Potency [2] 1.3 µM | Potency [3] 1.16 µM | Potency [4] 2.31 µM

CC(=CC(=O)Nc1ccccc1C(=O)O)c1ccc2ccccc2c1
inactive: max response [1] -3.34% | outcome [2] | max response [3] -21% | max response [4] -22.4% | outcome [5]

CC[C@H]1OC(=O)[C@H](C)[C@@H](O[C@H]2C[C@@](C)(OC)[C@@H](O)[C@H](C)O2)[C@H](C)[C@@H](O[C@@H]2O[C@H](C)C[C@H](N(C)C)[C@@H]2O)[C@](C)(OC)C[C@@H](C)C(=O)[C@H](C)[C@@H](O)[C@]1(C)O
inactive: max response [1] 4.09% | max response [2] 3.25% | max response [3] -5.56% | outcome [4]

CON=C(C(=O)N[C@@H]1C(=O)N2C(C(=O)O)=C(CSC(=O)c3ccco3)CS[C@H]12)c1csc(N)n1
inactive: max response [1] 4.77% | max response [2] 1.07% | outcome [3] | max response [4] -6.35%

CC(C=CC=C(C)C=CC1=C(C)CCCC1(C)C)=CC=CC=C(C)C=CC=C(C)C=CC1=C(C)CCCC1(C)C
inactive: max response [1] -6.98% | outcome [2] | max response [3] 8.98% | max response [4] -4.98% | outcome [5]

COC(=O)C1C2CC3c4[nH]c5cc(OC)ccc5c4CCN3CC2CC(OC(=O)c2cc(OC)c(OC)c(OC)c2)C1OC (configuration not stated)
inactive: max response [1] -19.7% | outcome [2] | max response [3] 3.89% | max response [4] -9.23% | outcome [5]

Cc1cn([C@@H]2O[C@H](CO)[C@@H](O)[C@H]2F)c(=O)[nH]c1=O
inactive: max response [1] -5.97% | max response [2] -13.3% | outcome [3] | outcome [4]

O=C1c2cccc(O)c2C(=O)c2c(O)cc(CO)cc21
inactive: max response [1] -9.37% | max response [2] -18.1% | max response [3] -6.13% | max response [4] -5.61%

O=C(NCc1ccccc1)[C@H](Cc1ccccc1)NC(=O)[C@@H]1O[C@@H]1C(=O)NCCc1ccc(O)cc1
inactive: outcome [1] | outcome [2] | max response [3] 8.9% | max response [4] 3.87% | outcome [5]

Cc1ccccc1C(=O)Nc1ccc(C(=O)N2CCCC(O)c3cc(Cl)ccc32)c(C)c1 (configuration not stated)
inactive: max response [1] -23.5% | max response [2] 1.52% | outcome [3] | max response [4] -21%

COc1cc(CCc2cc(NC(=O)c3ccc(N4C[C@@H](C)N[C@@H](C)C4)cc3)n[nH]2)cc(OC)c1
inactive: outcome [2] | outcome [5]
active: Potency [1] 4.69 µM and 8.2 µM | Potency [3] 9.35 µM | Potency [4] 10.5 µM

Cn1cc(C=CC(=O)c2cccc(F)c2)cc1C=CC(=O)NO
inactive: max response [1] -7.49% | outcome [2] | outcome [3] | outcome [4] | outcome [5]

CC(=O)SCC(Cc1ccccc1)C(=O)NCC(=O)OCc1ccccc1 (configuration not stated)
inactive: max response [1] -7.71% | outcome [2] | max response [3] 3.33% | max response [4] -4.22% | outcome [5]

C=C[C@@H]1CN2CCC1C[C@H]2[C@H](O)c1ccnc2ccc(OC)cc12 (some centres not stated)
inactive: max response [1] 3.01% | max response [2] -13.1% | max response [3] -2.72% | max response [4] 3.02%

CC(C)C[C@H](NC(=O)[C@@H](NC(=O)c1cccc(-c2ccccc2)n1)[C@@H](C)O)B(O)O
active: Potency [1] 0.092 µM | Potency [2] 526 nM and 580 nM | Potency [3] 187 nM and 184 nM | Potency [4] 118 nM and 116 nM

COc1ccc(C[C@@H](C)[C@@H](C)Cc2ccc(OC)c(OC)c2)cc1OC
inactive: max response [2] 3.58%
active: Potency [1] 3.32 µM | Potency [3] 2.96 µM | Potency [4] 2.35 µM

Cc1[nH]c(C=C2C(=O)Nc3ccccc32)c(C)c1CCC(=O)O
inactive: max response [2] 0.623% | max response [3] 3.92%
active: Potency [6] 4.18 µM | Potency [4] 1.48 µM

Cc1cc(Nc2ncc3c(n2)N(C)C(=O)N(c2cc(NC(=O)c4cccc(C(F)(F)F)c4)ccc2C)C3)n(C)n1
active: Potency [1] 0.469 µM | Potency [2] 0.833 µM | Potency [4] 1.32 µM

CN(C)CCN1C(=O)c2cccc3cc(N)cc(c23)C1=O
active: Potency [1] 10.5 µM | Potency [3] 16.6 µM | Potency [4] 3.32 µM

CCN(CC)CCNC(=O)c1c(C)[nH]c(C=C2C(=O)Nc3ccc(F)cc32)c1C
active: Potency [1] 0.34 µM | Potency [3] 2.15 µM

COc1cc(C)c(Sc2cnc(NC(=O)c3ccc(CNC(C)C(C)(C)C)cc3)s2)cc1C(=O)N1CCN(C(C)=O)CC1 (configuration not stated)
active: Potency [6] 14.8 µM | Potency [2] 26.4 µM | Potency [3] 11.8 µM

CCS(=O)(=O)Nc1ccc2[nH]c(O)c(C(=Nc3ccc(CN4CCCCC4)cc3)c3ccccc3)c2c1
active: Potency [1] 1.32 µM | Potency [3] 9.35 µM | Potency [4] 0.264 µM
